# Reference: the supplement of paper PMC8728848
# This excerpt belongs to a sample that is enriched for the strongest signals.
# Key:
# Test in all cases: glycan array binding signal (z-score within array); higher = stronger binding
# Details in all cases: glycan notation: IUPAC condensed, linker removed
# [1] = molecular target: Fuc(a1-2)Gal(b1-3)GlcNAc(b1-3)Gal(b1-4)Glc
# Outline: (§1)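 The binding signal is a Z-score computed within each array. Data were drawn from 3228 arrays in the Consortium for Functional Glycomics database, restricted to those with a known protein sequence. Scores were averaged over arrays of the same protein sequence at different concentrations or buffers, and over linkers, and negative values can be taken as non-binding.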
# [2] = molecular target: Fuc(a1-2)Gal(b1-3)GlcNAc(b1-3)[Gal(b1-4)GlcNAc(b1-6)]Gal(b1-4)Glc
# Outline: as §1
# [3] = molecular target: Fuc(a1-2)Gal(b1-3)[Fuc(a1-4)]GlcNAc(b1-2)Man(a1-3)[Fuc(a1-2)Gal(b1-3)[Fuc(a1-4)]GlcNAc(b1-2)Man(a1-6)]Man(b1-4)GlcNAc(b1-4)GlcNAc
# Outline: as §1
# Fuc(a1-2)Gal(b1-4)Glc6S = molecular target: Fuc(a1-2)Gal(b1-4)Glc6S
# Outline: as §1
# [4] = molecular target: Fuc(a1-2)Gal(b1-4)[Fuc(a1-3)]GlcNAc(b1-2)Man(a1-3)[Fuc(a1-2)Gal(b1-4)[Fuc(a1-3)]GlcNAc(b1-2)Man(a1-6)]Man(b1-4)GlcNAc(b1-4)GlcNAc
# Outline: as §1
# [5] = molecular target: Fuc(a1-2)Gal(b1-4)[Fuc(a1-3)]GlcNAc(b1-2)[Fuc(a1-2)Gal(b1-4)[Fuc(a1-3)]GlcNAc(b1-4)]Man(a1-3)[Fuc(a1-2)Gal(b1-4)[Fuc(a1-3)]GlcNAc(b1-2)Man(a1-6)]Man(b1-4)GlcNAc(b1-4)GlcNAc
# Outline: as §1
# [6] = molecular target: Fuc(a1-2)[Gal(a1-3)]Gal(b1-3)GlcNAc(b1-2)Man(a1-3)[Fuc(a1-2)[Gal(a1-3)]Gal(b1-3)GlcNAc(b1-2)Man(a1-6)]Man(b1-4)GlcNAc(b1-4)[Fuc(a1-6)]GlcNAc
# Outline: as §1
# [7] = molecular target: Fuc(a1-2)[GalNAc(a1-3)]Gal
# Outline: as §1
# [8] = molecular target: Gal(a1-3)Gal(b1-4)GlcNAc(b1-3)GalNAc
# Outline: as §1
# [9] = molecular target: Gal(b1-3)GalNAc(b1-3)Gal(a1-4)Gal(b1-4)Glc
# Outline: as §1
# [10] = molecular target: Gal(b1-3)GalNAc(b1-4)[Neu5Ac(a2-3)]Gal(b1-4)Glc
# Outline: as §1
# [11] = molecular target: Gal(b1-3)GlcNAc(b1-3)Gal(b1-4)GlcNAc(b1-6)[Gal(b1-3)GlcNAc(b1-3)]Gal(b1-4)Glc
# Outline: as §1
# [12] = molecular target: Gal(b1-3)GlcNAc(b1-6)Gal(b1-4)GlcNAc
# Outline: as §1
# [13] = molecular target: Gal(b1-3)[Neu5Ac(b2-6)]GalNAc
# Outline: as §1
# Gal(b1-4)GlcNAc = molecular target: Gal(b1-4)GlcNAc
# Outline: as §1
# Gal3S(b1-4)Glc6S = molecular target: Gal3S(b1-4)Glc6S
# Outline: as §1
# Gal6S(b1-3)GlcNAc6S = molecular target: Gal6S(b1-3)GlcNAc6S
# Outline: as §1
# GlcA(b1-3)GlcNAc = molecular target: GlcA(b1-3)GlcNAc
# Outline: as §1
# [14] = molecular target: GlcNAc(a1-4)Gal(b1-4)GlcNAc(b1-3)Gal(b1-4)GlcNAc
# Outline: as §1
# [15] = molecular target: GlcNAc(b1-2)Gal(b1-3)GalNAc
# Outline: as §1
# [16] = molecular target: GlcNAc(b1-3)Gal(b1-3)GalNAc
# Outline: as §1
# [17] = molecular target: GlcNAc(b1-3)Gal(b1-4)GlcNAc
# Outline: as §1
# [18] = molecular target: Man(a1-2)Man(a1-6)[Man(a1-3)]Man(a1-6)[Man(a1-2)Man(a1-2)Man(a1-3)]Man(b1-4)GlcNAc(b1-4)GlcNAc
# Outline: as §1
# Neu5Ac(a2-3)Gal = molecular target: Neu5Ac(a2-3)Gal
# Outline: as §1
# [19] = molecular target: Neu5Ac(a2-3)Gal(b1-3)GalNAc(b1-4)[Neu5Ac(a2-3)]Gal(b1-4)Glc
# Outline: as §1
# [20] = molecular target: Neu5Ac(a2-3)Gal(b1-3)[Fuc(a1-4)]GlcNAc(b1-3)Gal(b1-3)[Fuc(a1-4)]GlcNAc
# Outline: as §1
# [21] = molecular target: Neu5Ac(a2-3)Gal(b1-4)GlcNAc(b1-3)Gal
# Outline: as §1
# [22] = molecular target: Neu5Ac(a2-3)Gal(b1-4)GlcNAc(b1-6)[Gal(b1-3)]GalNAc
# Outline: as §1
# [23] = molecular target: Neu5Ac(a2-3)Gal(b1-4)[Fuc(a1-3)]GlcNAc(b1-3)Gal(b1-4)GlcNAc
# Outline: as §1
# [24] = molecular target: Neu5Ac(a2-6)Gal(b1-4)GlcNAc(b1-2)Man(a1-3)[Neu5Ac(a2-6)Gal(b1-4)GlcNAc(b1-2)Man(a1-6)]Man(b1-4)GlcNAc(b1-4)GlcNAc
# Outline: as §1
# [25] = molecular target: Neu5Ac(a2-8)Neu5Ac(a2-3)Gal(b1-3)GalNAc(b1-4)[Neu5Ac(a2-8)Neu5Ac(a2-3)]Gal(b1-4)Glc
# Outline: as §1
# Neu5Ac(b2-6)GalNAc = molecular target: Neu5Ac(b2-6)GalNAc
# Outline: as §1
# [26] = molecular target: Neu5Gc(a2-3)Gal(b1-3)GlcNAc
# Outline: as §1
# [27] = molecular target: Neu5Gc(a2-3)Gal(b1-4)GlcNAc
# Outline: as §1
# [28] = molecular target: Neu5Gc(b2-6)Gal(b1-4)GlcNAc
# Outline: as §1
binder,measurement,setting,value
"MFG-E8 (Homo sapiens), Q08431 (protein) MPRPRLLAALCGALLCAPSLLVALDICSKNPCHNGGLCEEISQEVRGDVFPSYTCTCLKGYAGNHCETKCVEPLGLENGNIANSQIAASSVRVTFLGLQHWVPELARLNRAGMVNAWTPSSNDDNPWIQVNLLRRMWVTGVVTQGASRLASHEYLKAFKVAYSLNGHEFDFIHDVNKKHKEFVGNWNKNAVHVNLFETPVEAQYVRLYPTSCHTACTLRFELLGCELNGCANPLGLKNNSIPDKQITASSSYKTWGLHLFSWNPSYARLDKQGNFNAWVAGSYGNDQWLQVDLGSSKEVTGIITQGARNFGSVQFVASYKVAYSNDSANWTEYQDPRTGSSKIFPGNWDNHSHKKNLFETPILARYVRILPVAWHNRIALRLELLGC",glycan array binding signal (z-score),[1],-0.126
same,glycan array binding signal (z-score),[2],-0.539
same,glycan array binding signal (z-score),[3],2.2
same,glycan array binding signal (z-score),Fuc(a1-2)Gal(b1-4)Glc6S,-0.507
same,glycan array binding signal (z-score),[4],2.88
same,glycan array binding signal (z-score),[5],2.94
same,glycan array binding signal (z-score),[6],-0.115
same,glycan array binding signal (z-score),[7],-0.746
same,glycan array binding signal (z-score),[8],-0.233
same,glycan array binding signal (z-score),[9],-0.572
same,glycan array binding signal (z-score),[10],-0.7
same,glycan array binding signal (z-score),[11],2.38
same,glycan array binding signal (z-score),[12],-0.672
same,glycan array binding signal (z-score),[13],0.07
same,glycan array binding signal (z-score),Gal(b1-4)GlcNAc,-0.753
same,glycan array binding signal (z-score),Gal3S(b1-4)Glc6S,6.38
same,glycan array binding signal (z-score),Gal6S(b1-3)GlcNAc6S,3.63
same,glycan array binding signal (z-score),GlcA(b1-3)GlcNAc,0.43
same,glycan array binding signal (z-score),[14],3.21
same,glycan array binding signal (z-score),[15],-0.68
same,glycan array binding signal (z-score),[16],0.268
same,glycan array binding signal (z-score),[17],-0.62
same,glycan array binding signal (z-score),[18],2.16
same,glycan array binding signal (z-score),Neu5Ac(a2-3)Gal,-0.156
same,glycan array binding signal (z-score),[19],1.61
same,glycan array binding signal (z-score),[20],1.24
same,glycan array binding signal (z-score),[21],0.052
same,glycan array binding signal (z-score),[22],-0.167
same,glycan array binding signal (z-score),[23],-0.126
same,glycan array binding signal (z-score),[24],1.09
same,glycan array binding signal (z-score),[25],-0.776
same,glycan array binding signal (z-score),Neu5Ac(b2-6)GalNAc,1.84
same,glycan array binding signal (z-score),[26],-0.636
same,glycan array binding signal (z-score),[27],1
same,glycan array binding signal (z-score),[28],-0.408
